RE007 growth inh: less growth of the S. pombe RE007 Vpr strain; S. pombe RE007 Vpr strain, BacTiter-Glo ATP luminescence, 24 h; Potency, µM (top dose mostly 92.2 µM), without a hit: top-dose activity change, negative = less growth, usual class: inhibitors; hit rate 0.21% among 360,000; active = well fitted falling curve with a large enough effect; inconclusive = small, poorly fitted or top-dose-only effect; inactive = no such curve, though single readings can be large or run the other way; also: nearly all actives have a fitted effect of over 50% in size
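Fission yeast RE007 carrying one integrated HIV-1 vpr copy, seeded at OD 0.01 in PMG+AL medium with 23 nL pinned compound. Grown 24 h at 30 degrees; viability read by BacTiter-Glo luminescence after 5 min.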
LmPK inh: LmPK (Leishmania mexicana) enzyme inhibition. Potency, µM (doses to about 57.5 µM), without a hit: at the top dose activity change, negative = inhibition, most hits filed as inhibitors. purified LmPK, Kinase-Glo ATP luminescence, 1 h. hit rate 0.37% among 290,000. AID 1721. Q27686
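qHTS format; LmPK 0.1 nM; substrates PEP 0.5 mM and ADP 0.1 mM. One-hour room-temperature incubation, then coupled luciferase luminescence; 0.5 nM enzyme wells mark activation.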
AmpC inh no detg: inhibitors of E. coli AmpC beta-lactamase without detergent. AmpC nitrocefin hydrolysis, absorbance 480 nm, 0.0001% Triton. Potency, µM (top dose mostly 57.1 µM), inactives show at the highest dose activity change, negative = inhibition, hits mostly inhibitors. hit rate 0.52% among 330,000;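 also: plate controls were no compound for no effect and no enzyme for full effect; nearly all actives have a fitted effect of over 20% in size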
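20 mM phosphate pH 7.0 + 0.01% (detergent screen) or 0.0001% Triton X-100; 5.3 nM AmpC reagent; cpd preinc 15 min RT; nitrocefin (800 uM stock) to start; A480 q20 s × 4 min; Activity was normalised to no-enzyme and no-compound control wells.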
AmpC detergent: AmpC beta-lactamase inhibition with detergent present; P00811; AmpC hydrolysis of nitrocefin, absorbance 480 nm, 0.01% Triton; Potency, µM (top dose mostly 114 µM), inactives show top-dose activity change, negative = inhibition, usual class: inhibitors; hit rate 0.041% among 370,000; AID 485294;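 also: 0% = no-compound wells and -100% = no-enzyme wells; nearly all actives have a fitted effect of over 25% in size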
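20 mM phosphate pH 7.0 + 0.01% (detergent screen) or 0.0001% Triton X-100; 5.3 nM AmpC reagent; cpd preinc 15 min RT; nitrocefin (800 uM stock) to start; A480 q20 s × 4 min; Activity was normalised to no-enzyme and no-compound control wells.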
Tb PYK inh: T. brucei pyruvate kinase inhibition | TbPYK enzyme, Kinase-Glo Plus ATP luminescence, 45 min | Potency, µM (titrated, usually from 76.8 µM), without a hit: at the highest dose activity, negative = inhibition, hits mostly inhibitors | hit rate 0.12% among 410,000 | AID 624173; also: nearly all actives have a fitted effect of over 50% in size
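Glycolytic pyruvate kinase of T. brucei was incubated with substrate, test compound and 130 uM ADP for 45 minutes at room temperature. Luminescent Kinase-Glo Plus signal was measured after 10 minutes.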
Giardia FBPA inh-1: blocks Giardia fructose-bisphosphate aldolase activity. A8B2U2. purified Giardia FBPA. Potency, µM (doses to about 59.6 µM), inactives show top-dose activity, negative = inhibition, most hits filed as inhibitors. hit rate 0.71% among 290,000. AID 2451; also: nearly all actives have a fitted effect of over 55% in size
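Giardia FBPA (40 nM reagent) was preincubated 10 min at RT with compound (up to 57.5 uM final), then substrate plus GAPDH/TPI/NAD/arsenate coupling system with diaphorase/resazurin was added; resorufin fluorescence (525/598 nm) was read after 20 min.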
Giardia growth: blocks growth of Giardia lamblia trophozoites | Potency, µM (titrated, usually from 57.5 µM), inactives show at the top dose activity change, negative = inhibition, hits mostly inhibitors | hit rate 5% among 1,500 | shares compounds with Giardia FBPA inh-1 | Giardia lamblia trophozoite growth inhibition | AID 2785;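 also: trophozoites exposed to compound for 48 h at 37 °C; nearly all actives have a fitted effect of over 70% in size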
Mammalian tox: toxic to mammalian cells in Giardia aldolase counter-screen; shares compounds with Giardia FBPA inh-1; mammalian cell viability counter-screen, qHTS; Potency, µM (titrated, usually from 57.5 µM), inactives show top-dose viability change, negative = toxicity, hits mostly inhibitors; hit rate 4% among 1,500; AID 2786;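 also: Chinese hamster ovary cells used as mammalian cytotoxicity surrogate; viability measured as cellular ATP by luminescence; compound exposure lasted 48 h before reading; nearly all actives have a fitted effect of over 60% in size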
Giardia FBPA inh-2: confirmation of Giardia fructose-bisphosphate aldolase inhibitors; AID 2787; shares compounds with Giardia FBPA inh-1; hit rate 5% among 1,500; Potency, µM (titrated, usually from 57.5 µM), inactives show at the highest dose activity change, negative = inhibition, actives largely listed as inhibitors; purified Giardia aldolase enzyme activity, qHTS; also: nearly all actives have a fitted effect of over 45% in size
Rabbit aldolase: blocks rabbit muscle aldolase in Giardia aldolase selectivity test | shares compounds with Giardia FBPA inh-1 | Rabbit muscle FBPA enzyme inhibition, selectivity counter-screen | Potency, µM (top dose mostly 57.5 µM), without a hit: at the highest dose activity, negative = inhibition, usual class: inhibitors | hit rate 4% among 1,500 | AID 2794; also: nearly all actives have a fitted effect of over 60% in size
Target sequence (P00883 whole entry, looked up): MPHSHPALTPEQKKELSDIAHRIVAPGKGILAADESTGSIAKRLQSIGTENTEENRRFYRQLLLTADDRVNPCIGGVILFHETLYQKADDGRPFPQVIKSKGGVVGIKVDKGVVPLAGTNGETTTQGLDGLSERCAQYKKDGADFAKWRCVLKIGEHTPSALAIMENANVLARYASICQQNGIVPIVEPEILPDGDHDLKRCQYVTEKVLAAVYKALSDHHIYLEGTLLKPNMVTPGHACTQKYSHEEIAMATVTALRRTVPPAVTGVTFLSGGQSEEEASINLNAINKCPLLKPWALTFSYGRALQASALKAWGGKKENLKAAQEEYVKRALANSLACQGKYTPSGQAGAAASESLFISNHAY
GAPDH counter: GAPDH inhibition flagged for Giardia aldolase hits; GAPDH coupling enzyme counterscreen, biochemical, qHTS; hit rate 6% among 1,500; AID 2795; Potency, µM (highest dose often 57.5 µM), for the others: at the top dose activity change, negative = inhibition, usual class: inhibitors; shares compounds with Giardia FBPA inh-1; also: nearly all actives have a fitted effect of over 55% in size
Starred values were filed as active, the others as inactive; ? = inconclusive; . = not tested or not shown; [ ] = dose if it differs, or a comment. Sampled rows, rich in hits. Any-hit rate of the full collection: about 1.4%. Unless noted, calls follow the shape of the dose curve; as a rule, active = well fitted curve in the direction sought with a large enough effect; inconclusive = small, poorly fitted or top-dose-only effect, or another doubt; inactive = no such curve, though single readings can be large; an effect the other way counts as inactive or inconclusive. Unless noted, % is scaled to controls: 0 for no effect and ±100 for the full control effect; potency is read from the fitted curve at half-maximal effect.

SMILES	RE007 growth inh	LmPK inh	AmpC inh no detg	AmpC detergent	Tb PYK inh	Giardia FBPA inh-1	Giardia growth	Mammalian tox	Giardia FBPA inh-2	Rabbit aldolase	GAPDH counter
O=[N+]([O-])c1ccc(Nc2ccccc2)c2nonc12	.	-12%	-20%	-4%	-4%	1%	.	.	.	.	.
CSc1ccc(C2c3c(-c4ccccc4O)n[nH]c3C(=O)N2Cc2ccncc2)cc1 (stereo not drawn)	.	.	.	0%	-2%	.	.	.	.	.	.
O=[N+]([O-])c1ccccc1S(=O)(=O)NCc1ccco1	0%	5%	-13%	3%	-5%	3%	.	.	.	.	.
CC1CCCN(C(=S)SCC(=O)c2cc(Br)cc(Br)c2O)C1 (stereo not drawn)	-29%	3%	-50%	4%	-13%	-22%	.	.	.	.	.
COc1ccc(OC)c(S(=O)(=O)CC(=O)c2cc3ccc(OC)cc3oc2=O)c1	-22%	8%	-47%	-4%	-5%	.	.	.	.	.	.
CCOC(=O)c1cc(CC)sc1/N=C/C1C(=O)CC(C)(C)CC1=O	-1%	0%	-7%	4%	-9%	3%	.	.	.	.	.
Cc1cnc(NC(=O)CN2CCCCC2)s1	-9%	5%	-8%	4%	-3%	4.5µM*	?	-6%	7%	8%	17%
COc1ccc(/C=C/C(=O)c2ccc([N+](=O)[O-])o2)cc1OC	0%	.	1%	-15%	-4%	.	.	.	.	.	.
Cc1snc2sc(C(=O)c3ccc(F)cc3)c(N)c12	-6%	-4%	-24%	-5%	-2%	6.3µM*	3%[38.3 µM]	-24%	40µM*	?	?
COc1ccc(C)cc1Nc1n[n+](-c2ccccc2)c(-c2ccc(NC(C)=O)cc2)s1	2%	-6%	6%	?	-5%	22µM*	?	1%	4%	-5%	11%
CC(C)N(CC#CCC(O)(c1ccccc1)c1ccccc1)CCO	-24%	-4%	18%	1%	2%	16µM*	-8%	9%	3%	19%	3%
COc1cc(C2NC(=O)C(C#N)=C(Nc3cccc(C)c3)S2)ccc1O (stereo not drawn)	2%	14%	-28%	5%	-2%	14µM*	7%[10.4 µM]	2%	-24%	4%	13%
CC(=O)N1CCc2c(sc3c2c(=O)n(-c2ccccc2)c(=O)n3CC(=O)NCC2CCCO2)C1 (stereo not drawn)	23%	7%	-7%	-7%	-7%	10µM*	-4%[38.3 µM]	-13%	-27%	-15%	-9%
CC(=O)Nc1ccc(-c2sc(Nc3cccc4ccccc34)n[n+]2-c2ccccc2)cc1	-4%	1%	1%	-13%	-5%	16µM*	32%	6%	7%	3%	13%
Cc1ccc(CN2C(=O)c3ccccc3C2C(=O)NCc2cccnc2)cc1 (stereo not drawn)	-15%	4%	0%	4%	-4%	-1%	.	.	.	.	.
CCCCOc1c(Br)cc(CNCCCN2CCOCC2)cc1OC	3%	-2%	46%	-11%	-6%	20µM*	?	-9%	3%	3%	8%
